The values below come from PubChem BioAssay (EPA / NIEHS).

The structures appear in SMILES notation. Activity calls are given as the source filed them. How the source made its calls: active means hit-call score of the fitted dose curve at least 0.9, where 1 is the maximum; inactive means score below 0.9.

The experiment can be described thus: APR_HepG2_CellCycleArrest_1hr: Apredica 1-hour HepG2 Assay for Cell Cycle Arrest (AID 2282666). The note with it: high-content imaging, actives raise or lower the signal. As to the method: APR_HepG2_1hr is a cell-based, multiplexed-readout assay that uses HepG2, a human liver cell line, with measurements taken at 1 hour after chemical dosing in a 384-well plate.APR_HepG2_CellCycleArrest_1hr is one of 10 assay component(s) measured or calculated from the APR_HepG2_1hr assay. It is designed to make measurements of cell phenotype, a form of morphology reporter, as detected with fluorescence intensity signals by HCS Fluorescent Imaging technology.Data from the assay component APR_HepG2_CellCycleArrest_1hr was analyzed into 1 assay endpoint. This assay endpoint, APR_HepG2_CellCycleArrest_1hr, was analyzed with bidirectional fitting relative to DMSO as the negative control and baseline of activity. Using a type of morphology reporter, measures of all nuclear dna for gain or loss-of-signal activity can be used to understand the signaling at the pathway-level as they relate to the gene . Furthermore, this assay endpoint can be referred to as a primary readout, because this assay has produced multiple assay endpoints where this one serves a signaling function. To generalize the intended target to other relatable targets, this assay endpoint is annotated to the cell cycle intended target family, where the subfamily is arrest.
Cells were treated with dimethyl sulfoxide (DMSO) as a solvent control at a final concentration of 0.5% v/v or with compounds in DMSO with a resulting final DMSO concentration of 0.5% v/v. Compound treatment was done at concentrations of 0.39, 0.78, 1.56, 3.12, 6.24, 12.5, 25, 50, 100, and 200 uM in duplicate on each plate. Cells were treated with compounds for 1, 24, or 72 hr. Carbonyl […] m-chloro-phenylhydrazone (CCCP) and taxol were used as positive controls for mitochondrial function and cytoskeletal stability, respectively; DMSO served as the negative control for this experiment. Cells were fixed by the direct addition of 50 uL formaldehyde in Hank's Balanced Salt Solution (HBSS) to a final concentration of 3.7%. After incubation in the fixation medium for 30 min at room temperature (293-298 K), cells were rinsed twice with HBSS and treated with cell permeabilization buffer (16 uL of 0.5% Triton X-100) for 10 min at room temperature (293-298 K) before labeling. For mitochondrial membrane potential and mitochondrial measurements, pre-fixed cells were incubated with 50 uL of MitoTracker Red CMXRos (Invitrogen) at a concentration of 250 nM for 30 min before fixation. In the remaining cases, post-fixed cells were labeled by incubation with a multiplexed mixture of primary antibodies in HBSS for 60 min at room temperature (293-298 K) to detect immunoreactivity of c-Jun (1:500), phospho-histone H3 (1:100), phospho-histone H2A.x (1:200), p53 (1:400), alpha-tubulin (1:200) and Hoechst 33342 (2 ug/mL). Cells were labeled for multiplexed imaging on two separate plates: a) Hoechst 33342, MitoTracker Red, phospho-histone H3, and alpha-tubulin, and b) Hoechst 33342, phospho-histone H2A.x, and c-Jun. A final rinse with HBSS (50 uL) was performed before analysis. The primary and secondary antibodies for the proteins were phospho-histone H3 (rabbit anti-phospho-histone H3 and FITC-donkey anti-rabbit IgG), phospho-histone H2A.x (mouse anti-phospho-histone H2A.x and FITC-donkey anti-mouse IgG), c-Jun (rabbit anti-phospho-c-Jun and Cy3-donkey anti-rabbit IgG), p53 (sheep anti-p53 and Cy5-donkey anti-sheep IgG), alpha-tubulin (mouse anti-alpha-tubulin and Cy5-donkey anti-mouse IgG). These antibodies are available as the CellCiphr HepG2 assay kit (Millipore).Digital images of each well were captured using a Cellomics ArrayScan VTI (Thermo Scientific Cellomics) (0.8 NA objective, 0.63x optical coupler, and XF-93 filter set) at 20x magnification. The images were acquired using the autofocus feature of the ArrayScan instrument, which entails the following steps. First, the camera focuses on channel 1 (Hoechst 33342), where nuclei are identified. Second, a Z offset of 1 um is used for capturing mitochondria (MitoTracker Red). […]
For `C=C(C)CN(CC)c1c([N+](=O)[O-])cc(C(F)(F)F)cc1[N+](=O)[O-]`, the compound was called inactive.

For the compound `CC(C)Nc1nc(Cl)nc(NC(C)C)n1`, the call was inactive.

For the compound `CCCCC(O)(Cn1cncn1)c1ccc(Cl)cc1Cl` (stereo not given), the outcome was inactive.

With `CC(C)(C)C(=O)C(Oc1ccc(Cl)cc1)n1cncn1` (stereo not given), the compound was called inactive.

Consider `COCC(C)N(C(=O)CCl)c1c(C)csc1C` (stereo not given), for which the call was inactive.

`CC1(C)CON(Cc2ccccc2Cl)C1=O`: the call was inactive.

Turning to `CC1(C)CCC(=Cc2ccc(Cl)cc2)C1(O)Cn1cncn1` (stereo not given), the call was inactive.

`N#Cc1c[nH]cc1-c1cccc2c1OC(F)(F)O2`: the call was inactive.

On to `C=CCOC(=O)C(C)(C)OC(=O)c1cc(-n2c(=O)cc(C(F)(F)F)n(C)c2=O)ccc1Cl`, for which the result was inactive.

With `CCCC(=NOCC)C1=C(O)CC(CC(C)SCC)CC1=O` (stereo not given), the result was inactive.

With `Clc1nc(Cl)nc(Nc2ccccc2Cl)n1`, the outcome was inactive.

For `COc1cc(OC)nc(NC(=O)NS(=O)(=O)c2ncccc2OCC(F)(F)F)n1`, the call was inactive.

As to `Cc1cc(C)nc(Nc2ccccc2)n1`, the result was inactive.

`COP(=S)(OC)Oc1ccc([N+](=O)[O-])c(C)c1`: the compound was called inactive.

As for `CCSC(=O)N1CCCCCC1`, the call was inactive.

Turning to `COC(=O)NS(=O)(=O)c1ccc(N)cc1`, the result was inactive.

In the case of `CCCCOCN(C(=O)CCl)c1c(CC)cccc1CC`, the call was inactive.

In the case of `CCOP(=O)(OCC)Oc1nc(Cl)c(Cl)cc1Cl`, the outcome was inactive.

In the case of `Cc1ccc(N=CN(C)C=Nc2ccc(C)cc2C)c(C)c1`, the compound was called inactive.

Regarding `CCNC(=O)NC(=O)C(C#N)=NOC`, the AC50 was 39.1 nM (active).

`O=P(O)(O)CCCl`: the AC50 is 71.3 nM (active).

On to `CSC(=O)c1c(C(F)F)nc(C(F)(F)F)c(C(=O)SC)c1CC(C)C`, for which the compound was called inactive.

With `N#CN=C1SCCN1Cc1ccc(Cl)nc1`, the compound was classed as inactive.

Regarding `CCN(CC)c1nc(C)cc(OP(=S)(OC)OC)n1`, the compound was called inactive.

For `CO/N=C(/C1=NOCCO1)c1ccccc1Oc1ncnc(Oc2ccccc2Cl)c1F`, the call was inactive.

`COP(=S)(OC)SCn1nnc2ccccc2c1=O`: the result was inactive.

For the compound `CNC(=O)N(C)c1nnc(C(C)(C)C)s1`, the outcome was inactive.

For the compound `CCOc1cc(C(C)(C)C)ccc1C1COC(c2c(F)cccc2F)=N1` (stereo not given), the compound was called inactive.

Consider `OC(c1ccc(Cl)cc1)(c1ccc(Cl)cc1)C(Cl)(Cl)Cl`, for which the compound was called inactive.

Take `CCC(C)n1c(=O)[nH]c(C)c(Br)c1=O` (stereo not given): the compound was classed as inactive.

In the case of `CCOC(=O)C(C)OC(=O)c1cc(Oc2ccc(C(F)(F)F)cc2Cl)ccc1[N+](=O)[O-]` (stereo not given), the outcome was inactive.

Turning to `CC(C)C1(C)N=C(c2ncccc2C(=O)O)NC1=O` (stereo not given), the call was inactive.

On to `CCCN(CC)CC1COC2(CCC(C(C)(C)C)CC2)O1` (stereo not given), for which the compound was classed as inactive.

For the compound `Cc1cnc(C2=NC(C)(C(C)C)C(=O)N2)c(C(=O)O)c1` (stereo not given), the result was inactive.

Regarding `CC(C)N1C(=O)c2ccccc2NS1(=O)=O`, the AC50 is 59.2 nM (active).

Regarding `Nc1c(Cl)c(Cl)nc(C(=O)O)c1Cl`, the compound was called inactive.

On to `CC(C)NC(=O)N1CC(=O)N(c2cc(Cl)cc(Cl)c2)C1=O`, for which the compound was called inactive.

On to `N#Cc1c(Cl)cccc1Cl`, for which the result was inactive.

Consider `Cc1nc(N(C)C)nc(OC(=O)N(C)C)c1C`, for which the result was inactive.

Turning to `Nc1c(Cl)c(F)nc(OCC(=O)O)c1Cl`, the compound was called inactive.

The term AC50 denotes the midpoint of the concentration-response curve, whichever way the signal moves.
